A short description of assay [1]: qHTS RealTime-Glo MT Cell Viability Assay in HepG2 cells - 8 hour (AID 1224873). Note: nearly all actives have a fitted effect of over 55% in size. Note: potency is the fitted concentration of half-maximal effect. The method, boiled down: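 HepG2 cells mixed with RealTime-Glo MT reagents (NanoLuc plus cell-permeant prosubstrate) were seeded at 600 cells/well, incubated 5 h at 37 C/5% CO2, then pinned with compounds in DMSO; nonlytic luminescence tracked viability during 40 h treatment.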
Background: In qHTS, concentration-response curves come from the screen itself.

Assay [2] in a line: qHTS RealTime-Glo MT Cell Viability Assay in HEK293 cells - 40 hour (AID 1224874). Note: nearly all actives have a fitted effect of over 50% in size. Note: potency is the fitted concentration of half-maximal effect. The conditions noted are these: RealTime-Glo luminescence; max response: active compounds read low. The method, boiled down: (§1)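 HEK293 cells mixed with RealTime-Glo reagents (NanoLuc plus cell-permeant prosubstrate) at 600 cells/well, preincubated 5 h at 37 C/5% CO2, then given 23 nL compound in DMSO. Nonlytic luminescence from viable cells was read at 0, 8, 16, 24, 32 and 40 h.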

Assay [3] can be described thus: A CellTox Green Cytotoxicity Assay to monitor cytotoxicity in HepG2 cells - 16 hour (AID 1224876). Note: nearly all actives have a fitted effect of over 45% in size. Note: potency is the fitted concentration of half-maximal effect. The method, boiled down:
(§2)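 HepG2 cells were seeded together with the CellTox Green dye at 600 cells/well, left 5 h at 37 C/5% CO2, then given compounds in DMSO. Fluorescence from dye bound to dead-cell DNA was read repeatedly over 40 h of treatment at 37 C.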

Assay [4] can be described thus: qHTS RealTime-Glo MT Cell Viability Assay in HepG2 cells - 32 hour (AID 1224877). Note: nearly all actives have a fitted effect of over 55% in size. Note: potency is the fitted concentration of half-maximal effect. The method, boiled down:
(§3)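 HepG2 cells (600/well) were dispensed with RealTime-Glo reagents, incubated 5 h at 37 °C, then treated with compounds in DMSO for up to 40 h. Nonlytic NanoLuc luminescence reflecting viable cells was read at each stated time point.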

A short description of assay [5]: A CellTox Green Cytotoxicity Assay to monitor cytotoxicity in HepG2 cells - 40 hour (AID 1224879). Note: nearly all actives have a fitted effect of over 40% in size. Note: potency is the fitted concentration of half-maximal effect. An outline of the steps:
as §2

A short description of assay [6]: qHTS RealTime-Glo MT Cell Viability Assay in HEK293 cells - 0 hour (AID 1224880). Note: top concentration of the series differs between compounds; nearly all actives have a fitted effect of over 45% in size. The method, boiled down: as §1
A short description of assay [7]: A CellTox Green Cytotoxicity Assay to monitor cytotoxicity in HepG2 cells - 32 hour (AID 1224883). Note: nearly all actives have a fitted effect of over 50% in size. Note: potency is the fitted concentration of half-maximal effect. The method, boiled down: as §2
Assay [8] in a line: qHTS RealTime-Glo MT Cell Viability Assay in HEK293 cells - 24 hour (AID 1224886). Note: nearly all actives have a fitted effect of over 50% in size. Note: potency is the fitted concentration of half-maximal effect. An outline of the steps:
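HEK293 cells seeded with NanoLuc/prosubstrate reagent, rested 5 h at 37 C, then dosed and kept at 37 C up to 40 h. Nonlytic real-time luminescence from viable cells read at 0, 8, 16, 24, 32 and 40 h.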

A short description of assay [9]: qHTS RealTime-Glo MT Cell Viability Assay in HEK293 cells - 8 hour (AID 1224887). Note: nearly all actives have a fitted effect of over 50% in size. Note: potency is the fitted concentration of half-maximal effect. The method, boiled down: as §1
Assay [10] can be described thus: qHTS RealTime-Glo MT Cell Viability Assay in HepG2 cells - 0 hour (AID 1224889). Note: nearly all actives have a fitted effect of over 50% in size. An outline of the steps:
as §3

A short description of assay [11]: A CellTox Green Cytotoxicity Assay to monitor cytotoxicity in HepG2 cells - 8 hour (AID 1224890). Note: nearly all actives have a fitted effect of over 45% in size. Note: potency is the fitted concentration of half-maximal effect. The method, boiled down: as §2
The nature of assay [12]: qHTS assay to identify small molecule antagonists of the estrogen receptor alpha (ER-alpha) signaling pathway using the BG1 cell line in the presence of 0.1 nM 17-beta-estradiol - cell viability counter screen (AID 1259241). Note: nearly all actives have a fitted effect of over 40% in size. Note: potency is the fitted concentration of half-maximal effect. An outline of the steps:
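Live-cell protease activity (CellTiter-Fluor fluorescence, 30 min) was read in the same wells after VM7Luc4E2 cells had been exposed to compounds with 0.1 nM 17beta-estradiol for 22 hr at 37C.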

The nature of assay [13]: A CellTox Green Cytotoxicity Assay to monitor cytotoxicity in HEK293 cells - 24 hour (AID 1224875). Note: nearly all actives have a fitted effect of over 45% in size. Note: potency is the fitted concentration of half-maximal effect. The method, boiled down: (§4)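 HEK293 cells premixed with CellTox Green dye were seeded at 600 cells/well and left 5 h at 37 C/5% CO2 before pin transfer of 23 nL compound in DMSO. Fluorescence from dye bound to dead-cell DNA was read during 40 h treatment.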
Assay [14] in a line: A CellTox Green Cytotoxicity Assay to monitor cytotoxicity in HEK293 cells - 32 hour (AID 1224881). Note: nearly all actives have a fitted effect of over 40% in size. Note: potency is the fitted concentration of half-maximal effect. The method, boiled down: as §4
A short description of assay [15]: A CellTox Green Cytotoxicity Assay to monitor cytotoxicity in HEK293 cells - 8 hour (AID 1224884). Note: nearly all actives have a fitted effect of over 35% in size. Note: potency is the fitted concentration of half-maximal effect. The method, boiled down: as §4
Assay [16] can be described thus: qHTS assay to identify small molecule antagonists of the androgen receptor (AR) signaling pathway using the MDA cell line in the presence of 0.5 nM R1881 - cell viability counter screen (AID 1259242). Note: nearly all actives have a fitted effect of over 45% in size. Note: potency is the fitted concentration of half-maximal effect. An outline of the steps: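 MDA-kb2 cells (human breast carcinoma, stably carrying MMTV-luciferase reporter) were exposed to compounds with 0.5 nM R1881 (final) for 16 hr at 37C, 0% CO2; viability then read as live-cell protease fluorescence (CellTiter-Fluor, 30 min) in the same wells.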

The nature of assay [17]: A CellTox Green Cytotoxicity Assay to monitor cytotoxicity in HepG2 cells - 24 hour (AID 1224878). Note: nearly all actives have a fitted effect of over 45% in size. Note: potency is the fitted concentration of half-maximal effect. An outline of the steps:
as §2

The nature of assay [18]: A CellTox Green Cytotoxicity Assay to monitor cytotoxicity in HepG2 cells - 0 hour (AID 1224882). Note: nearly all actives have a fitted effect of over 35% in size. An outline of the steps:
as §2

Assay [19] can be described thus: qHTS RealTime-Glo MT Cell Viability Assay in HepG2 cells - 16 hour (AID 1224885). Note: nearly all actives have a fitted effect of over 50% in size. Note: potency is the fitted concentration of half-maximal effect. The method, boiled down: as §3
A short description of assay [20]: A CellTox Green Cytotoxicity Assay to monitor cytotoxicity in HEK293 cells - 16 hour (AID 1224888). Note: nearly all actives have a fitted effect of over 35% in size. Note: potency is the fitted concentration of half-maximal effect. An outline of the steps:
as §4

A number with no mark means an inactive call. Records with an inconclusive call do not appear. Calls of active or inactive are those of the source. Calls come from the whole dose curve; as a rule, active = well fitted curve in the direction sought with a large enough effect in the repeat runs; inconclusive = weak or mixed curves; inactive = no such curve, though single readings can be large; an effect the other way counts as inactive or inconclusive.

Among the data in PubChem BioAssay (Tox21) are Potency and max response values, retold here.
% is set by controls: 0 for no effect and ±100 for the full control effect.

As to `CCO[Si](CCCSSSSCCC[Si](OCC)(OCC)OCC)(OCC)OCC`, the Potency entry in [1], in assay [3], in assay [4], in assay [5], in assay [6] and in assay [7] was “inactive” each time. Further, the Potency result in assay [8], in assay [9], in assay [10], in assay [11] and in [12] was “inactive” each time. Further, in assay [2], the max response is -16.8%.
For the compound `NCCCC(O)(P(=O)(O)O)P(=O)(O)O`, the Potency entry in assay [1], in [13], in assay [4], in assay [5], in assay [6] and in assay [14] was “inactive” throughout. Further, the Potency result in [15], in [8], in [9], in [10], in assay [12] and in assay [16] was “inactive” each time. The max response in assay [2] is 12.2%.
Take `CCCC(=O)OCC(COC(=O)CCC)OC(=O)CCC`: the Potency entry in assay [1], in assay [13], in [3], in assay [4], in [17] and in assay [5] was “inactive” each time. For the same compound, the Potency result in [6], in assay [14], in [18], in assay [7], in [15] and in assay [19] was “inactive” each time. Moreover, the Potency result in assay [8], in assay [9], in assay [20], in assay [10], in [11] and in assay [12] was “inactive” each time. In assay [16], the Potency entry is “inactive”.
Regarding `O=C1NCN(c2ccccc2)C12CCN(CCCC(c1ccc(F)cc1)c1ccc(F)cc1)CC2`, the Potency in [1] was 10.7 µM (active); in assay [2] it was 19 µM (active); in assay [3] it was 9.52 µM (active); in assay [4] it was 6.01 µM (active); in assay [17] it was 7.56 µM (active); in [14], 23.9 µM (active). Besides, the Potency in assay [7] is 6.74 µM (active); in assay [19] it was 7.56 µM (active); in [8], 19 µM (active); in assay [11], 10.7 µM (active); in [12], 13.3 µM (active); in [16], 29.8 µM (active). The Potency result in assay [6], in [18], in assay [15] and in assay [10] was “inactive” in each case.
In the case of `O=C1OC(=O)c2cccc3cccc1c23`, the Potency result in assay [1], in assay [13], in [4], in assay [6], in [14] and in [18] was “inactive” throughout. The Potency result in assay [7], in assay [15], in assay [19], in [8], in [9] and in [10] was “inactive” each time. Moreover, the Potency result in assay [11], in assay [12] and in assay [16] was “inactive” in each case. Also, the max response in assay [2] was -9.96%.
As to `CSc1c(Cl)c(Cl)c(Cl)c(Cl)c1Cl`, the Potency result in [1], in [4], in assay [6], in assay [18], in [15] and in [19] was “inactive” throughout. Moreover, the Potency result in assay [8], in [20], in assay [10], in [12] and in [16] was “inactive” in each case. Besides, the max response in [2] was -20.6%. Besides, the Potency in assay [3] is 48.7 µM (active).
Turning to `C/C=C/C=N/NC(=O)c1ccncc1`, the Potency entry in assay [1], in assay [3], in assay [4], in assay [17], in [5] and in assay [6] was “inactive” in each case. Further, the Potency result in [18], in assay [7], in assay [19], in assay [9], in assay [10] and in [12] was “inactive” in each case. Besides, in assay [16], the Potency entry was “inactive”. Also, the max response in [2] is 11.4%.
As for `Clc1ccc(C(Cn2ccnc2)OCc2c(Cl)cccc2Cl)c(Cl)c1` (stereo not given), the Potency entry in assay [1], in [13], in assay [4], in assay [19], in assay [20] and in [12] was “inactive” in each case. In [16], the Potency result was “inactive”. The Potency in assay [2] and in assay [8] was 16.9 µM (active) in each case.
`CC(C)(C)C1=CC(=O)C=C(C(C)(C)C)C1=O`: the Potency result in assay [1], in [3], in [4], in assay [17], in assay [5] and in assay [6] was “inactive” each time. The Potency result in assay [18], in assay [7], in assay [15], in assay [19], in [8] and in [9] was “inactive” each time. The Potency result in assay [20], in [10], in assay [11], in assay [12] and in assay [16] was “inactive” in each case. In addition, the max response in assay [2] is 11.2%.
For `CCC1(c2cnc[nH]2)Cc2ccccc2C1`, the Potency entry in assay [1], in [13], in assay [4], in assay [6], in assay [14] and in [7] was “inactive” throughout. Further, the Potency result in assay [15], in assay [19], in assay [8], in assay [9], in [20] and in assay [10] was “inactive” in each case. Moreover, the Potency result in assay [11] is “inactive”. For the same compound, the max response in assay [2] was -4.11%.
As to `CCOC(=O)[C@@](C)(N)Cc1ccc(O)c(O)c1`, the Potency entry in assay [1], in [13], in assay [4], in [6], in [14] and in assay [15] was “inactive” throughout. The Potency result in assay [19], in [8], in assay [9], in assay [10] and in assay [16] was “inactive” throughout. Also, the max response in assay [2] was 0.793%.
`CC1CCCCN1CCCOC(=O)c1ccc(OC2CCCCC2)cc1` (stereo not given): the Potency entry in assay [1], in assay [6], in assay [18], in assay [15], in assay [20] and in [10] was “inactive” each time. The Potency entry in [11] and in assay [12] was “inactive” each time. For the same compound, the Potency in assay [2] was 21.3 µM (active); in assay [17] it was 26.8 µM (active); in assay [5], 26.8 µM (active); in assay [7], 26.8 µM (active); in assay [8] it was 16.9 µM (active); in assay [9] it was 10.7 µM (active).
Turning to `CCCCCCC(C)OC(=O)COc1nc(F)c(Cl)c(N)c1Cl` (stereo not given), the Potency result in [1], in assay [13], in assay [4], in assay [6], in [18] and in assay [15] was “inactive” throughout. The Potency entry in assay [20], in assay [10], in assay [11], in [12] and in assay [16] was “inactive” throughout. Further, in [2], the max response is -20.4%.
Regarding `Brc1ccccc1-c1ccccc1`, the Potency entry in [1], in assay [4], in [6], in assay [18], in assay [19] and in assay [8] was “inactive” in each case. Also, the Potency entry in assay [10], in assay [12] and in assay [16] was “inactive” throughout. In assay [2], the max response was -2.43%. Further, the Potency in assay [3] was 41.3 µM (active); in assay [17], 46.3 µM (active); in assay [5] it was 1.84 µM (active); in [14], 20.7 µM (active); in assay [7] it was 46.3 µM (active).
Regarding `CC(C)(C)CC(C)(C)c1ccccc1O`, the Potency result in assay [1], in assay [4], in assay [6], in assay [18], in [19] and in assay [10] was “inactive” throughout. Moreover, the Potency result in assay [12] and in assay [16] was “inactive” in each case. The Potency in assay [13] was 39.1 µM (active); in [3], 24.7 µM (active); in assay [17], 27.7 µM (active); in assay [5], 34.9 µM (active); in [14] it was 43.9 µM (active); in assay [7] it was 27.7 µM (active). In addition, the Potency in assay [15] was 39.1 µM (active); in assay [9], 34.9 µM (active); in assay [20] it was 39.1 µM (active).
Regarding `CCCCCCCCCC(=O)N(C)C`, the Potency result in assay [1], in assay [3], in assay [4], in assay [17], in [5] and in assay [6] was “inactive” in each case. The Potency result in assay [18], in [7], in assay [15], in [19], in assay [8] and in [9] was “inactive” throughout. Besides, the Potency result in assay [10], in assay [12] and in [16] was “inactive” in each case. Moreover, the max response in assay [2] is -15.6%.
